# Laboratory results from PubChem BioAssay (Tox21).
# Results filed as inconclusive are left out. Entries that show only a call come without a potency. Unmarked numbers belong to inactive results. Active and inactive are the calls of the source. Calls come from the whole dose curve; as a rule, active = well fitted cell-killing curve with a large enough effect in the repeat runs; inconclusive = weak or mixed curves, or effect the other way; inactive = flat fitted curve, though single readings scatter.
# Assay: Caspase-3/7 induction in HepG2 cells by small molecules, qHTS cell viability counter screen (AID 1346981); note: nearly all actives have a fitted effect of over 30% in size
# Conditions: CellTiter-Fluor fluorescence, 17 h; series mostly up to 92.4 µM
# From the text: U.S. Tox21 Program National Center for Advancing Translational Sciences [NCATS] NIH Chemical Genomics Center [NCGC] U.S. Environmental Protection Agency [EPA] National Institutes of Environmental Health Sciences [NIEHS] National Toxicology Program [NTP] U.S. Food and Drug Administration [FDA] Tox21 Assay Overview: Apoptosis is a process of programmed cell death and plays a central role in the development of multicellular organisms. It is a highly regulated process and induces cell death by activating caspases, which are the members of cysteine aspartic acid-specific protease (caspase) family. Caspases involved in apoptosis are classified by their mechanism of action as initiator caspases (caspase-2, -8, -9 and -10) and executioner caspases (caspase-3, -6, and -7). Inhibition of apoptosis results in number of cancers, autoimmune diseases, inflammatory diseases and viral infection. To identify small molecule compounds that induce apoptosis, a homogeneous, luminescent Caspase-Glo 3/7 assay was used. Wild type HepG2 cells were used to screen Tox21 libraries for identifying caspase-3/7 activity inducers. Also cytotoxicity of the compounds was tested in parallel by measuring the cell viability using CellTiter-Fluor assay system in the same wells.
# Tox21 Assay Protocol Summary: HepG2 cells were dispensed at 2,000 per well in 5uL of culture medium into white solid bottom 1536-well plates (Corning Life Sciences, Corning, NY) using a Multidrop Combi (Thermo Scientific, Waltham, MA) dispenser. The assay plates were incubated at 37 C and 5% CO2 for 5hr, and then 23nL of compounds dissolved in DMSO and positive control were transferred using a Pintool station ([…], San Diego, CA). The assay plates were incubated at 37C and 5% CO2 for 17hr. For cytotoxicity read, after 16hr incubation at 37C, 1uL CellTiter-Fluor reagent (Promega Corporation, Madison, WI) was added to each well of the assay plates using Flying Reagent Dispenser (FRD, Aurora Discovery, San Diego, CA). After 1hr incubation at 37C and 5% CO2, the fluorescence signal was quantified using a ViewLux plate reader (PerkinElmer, Shelton, CT).
# Potency is the fitted concentration of half-maximal effect.
Structure (SMILES),Potency,"activity change, negative = cytotoxicity"
CC(C)(C)CCCCCCOC(=O)c1ccccc1C(=O)OCCCCCCC(C)(C)C,inactive,–
Cc1cccc2sc(N)nc12,inactive,–
CC(C)N=C=NC(C)C,inactive,–
O=C(O)CNC(=O)c1ccccc1I,inactive,–
NC(=O)CCCCC(N)=O,inactive,–
C[C@H](CS)C(=O)N1CCC[C@H]1C(=O)O,inactive,–
C1=CCC2CC=CC2C1 (stereo not given),inactive,–
CC(CCc1ccc(O)cc1)NCCc1ccc(O)c(O)c1 (stereo not given),inactive,–
CCOC(=O)c1c(N)sc2c1CCN(Cc1ccccc1)C2,inactive,–
N[C@@H](Cc1cc(I)c(O)c(I)c1)C(=O)O,inactive,–
CNC1CCCN(c2c(F)cc3c(=O)c(C(=O)O)cn(C4CC4)c3c2OC)C1 (stereo not given),inactive,–
CCCC(=O)OC(=O)CCC,inactive,–
CC1CCC(C(C)CS)CC1S (stereo not given),inactive,–
Cc1ccc(Cl)cc1N,inactive,–
SCCc1cnccn1,inactive,–
CCC(CO)(CO)CO,inactive,–
O=C(O)/C=C/c1ccc(O)c(O)c1,inactive,–
ClC1=C(Cl)C1(Cl)Cl,inactive,–
CCCCCCCC(=O)OCCCCCC,inactive,–
CCN(Cc1cccc(S(=O)(=O)O)c1)c1ccc(C(=C2C=CC(=[N+](CC)Cc3cccc(S(=O)(=O)O)c3)C=C2)c2ccc(O)cc2S(=O)(=O)[O-])cc1,16.6 µM (active),–

Structure (SMILES),Potency,"activity change, negative = cytotoxicity"
C[C@@H]1C[C@H]2[C@@H]3CCC4=CC(=O)C=C[C@]4(C)[C@@]3(F)[C@@H](O)C[C@]2(C)[C@@]1(O)C(=O)COP(=O)(O)O,inactive,–
CCCCCCCCCCCCCOC(=O)CCSCCC(=O)OCCCCCCCCCCCCC,–,6.29% [at 19 µM]
FC(F)(F)C(F)(F)C(F)(F)C(F)(F)CCI,inactive,–
CC(=O)C(=O)CC(C)C,inactive,–
CCN(CC)CCOC(=O)C(c1ccccc1)c1ccccc1,inactive,–
CC(C)C1CCC(C(=O)N[C@H](Cc2ccccc2)C(=O)O)CC1 (stereo not given in full),inactive,–
CN1C(CSCC(F)(F)F)Nc2cc(Cl)c(S(N)(=O)=O)cc2S1(=O)=O (stereo not given),inactive,–
CCCCOCCOC(=O)c1cccnc1,inactive,–
CC(=O)OC(C)C[N+](C)(C)C (stereo not given),inactive,–
CCC(C)(C)C(=O)O,inactive,–
CCCOC(=O)c1c(Cl)c(Cl)c(Cl)c(Cl)c1C(=O)OCCC,inactive,–
BrC(Br)C(Br)Br,inactive,–
CCCCCCCCCCCC(=O)OCC(O)CO (stereo not given),inactive,–
CCC1CCC(CCC(=O)O)C1 (stereo not given),inactive,–
CN=C(N)NC(=O)Nc1c(C)cccc1C,inactive,–
C=C(C)C(=O)OCCC(F)(F)C(F)(F)C(F)(F)C(F)(F)C(F)(F)C(F)(F)F,inactive,–
CC(C)OC(=O)c1ccccc1C(=O)OC(C)C,inactive,–
CC(C)CC(O)CC(C)C,inactive,–
CCO[Si](C)(CCCOCC1CO1)OCC (stereo not given),inactive,–
CCCCCCC(O)CCOC(C)=O (stereo not given),inactive,–
